4 compounds from PubChem BioAssay (EPA / NIEHS) can be followed below.

Broadly, the AC50 is the concentration giving half of the maximal activity seen.

Calls of active or inactive are those of the source. Rule for the calls: active = hit-call score of the fitted dose curve at least 0.9, where 1 is the maximum; inactive = score below 0.9.

Read-out in assay [1]: Fatty acid synthase (Homo sapiens) (UniProt P49327)
Nature of the assay: LTEA_HepaRG_FASN: Life Technologies and Expression Analysis (LTEA) Assay for Fatty Acid Synthase (FASN) using HepaRG (AID 2283448). To be noted: mRNA level, 48 h; actives raise or lower the signal. The gist of the method: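 Differentiated human HepaRG cells were exposed for 48 h in serum-free induction medium to eight half-log concentrations up to 100 uM in 0.5% DMSO, in duplicate. FASN mRNA was quantified by TaqMan qRT-PCR, normalized to ACTB/GAPDH/POLR2A, and fitted bidirectionally against DMSO.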

Read-out in assay [2]: Cyclin D2 (CCND2), CCND2 (gene 894)
Nature of the assay: LTEA_HepaRG_CCND2: Life Technologies and Expression Analysis (LTEA) Assay for Cyclin D2 (CCND2) using HepaRG (AID 2283449).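 Note: CCND2 transcript measured by TaqMan qRT-PCR and normalised to three housekeeping genes.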 To be noted: mRNA level, 48 h; actives raise or lower the signal. The gist of the method:
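Chemicals in 0.5% DMSO, eight half-log concentrations from 100 uM top, were applied in duplicate for 48 h to human HepaRG cells in serum-free induction medium. CCND2 mRNA by TaqMan qRT-PCR, normalised to ACTB/GAPDH/POLR2A; bidirectional fit versus DMSO.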

Read-out in assay [3]: Cyclin Dependent Kinase Inhibitor 1A (CDKN1A), CDKN1A (gene 1026)
Nature of the assay: LTEA_HepaRG_CDKN1A: Life Technologies and Expression Analysis (LTEA) Assay for Cyclin Dependent Kinase Inhibitor 1A (CDKN1A) using HepaRG (AID 2283450). To be noted: mRNA level, 48 h; actives raise or lower the signal. Put shortly:
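Differentiated human HepaRG cells, pre-cultured 48 h, were exposed in duplicate for 48 h in serum-free induction medium to eight half-log concentrations up to 100 uM (0.5% DMSO). CDKN1A mRNA was measured by qRT-PCR, normalized to ACTB/GAPDH/POLR2A, bidirectionally fitted versus DMSO.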

Read-out in assay [4]: Cyclin D1 (CCND1), CCND1 (gene 595)
Nature of the assay: LTEA_HepaRG_CCND1: Life Technologies and Expression Analysis (LTEA) Assay for Cyclin D1 (CCND1) using HepaRG (AID 2283451).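 For AC50: TaqMan qRT-PCR transcript level normalised to ACTB GAPDH and POLR2A housekeeping genes.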 To be noted: mRNA level, 48 h; actives raise or lower the signal. The gist of the method: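 Differentiated human HepaRG cells in serum-free induction medium were exposed 48 h to eight half-log concentrations up to 100 uM in 0.5% DMSO; mRNA quantified by TaqMan qRT-PCR, normalized to ACTB, GAPDH, POLR2A, fitted bidirectionally versus DMSO.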

Read-out in assay [5]: catalase (CAT), CAT (gene 847)
The assay can be described thus: LTEA_HepaRG_CAT: Life Technologies and Expression Analysis (LTEA) Assay for catalase (CAT) using HepaRG (AID 2283452). The note with it: mRNA level, 48 h; actives raise or lower the signal. The gist of the method:
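HepaRG cells in serum-free induction medium, 0.5% DMSO vehicle, exposed 48 h in duplicate over 8 half-log concentrations from 100 uM. CAT mRNA measured by qRT-PCR, normalized to ACTB, GAPDH, POLR2A; bidirectional fit versus DMSO.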

Read-out in assay [6]: flavin-containing dimethylaniline monooxygenases 3 (FMO3), FMO3 (gene 2328)
The assay can be described thus: LTEA_HepaRG_FMO3: Life Technologies and Expression Analysis (LTEA) Assay for flavin-containing dimethylaniline monooxygenases 3 (FMO3) using HepaRG (AID 2283453). The note with it: mRNA level, 48 h; actives raise or lower the signal. Put shortly: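 HepaRG, 48 h exposure, 8-pt half-log series from 100 uM, 0.5% DMSO vehicle, duplicates; FMO3 transcript by Fluidigm TaqMan qRT-PCR, housekeeping-normalized; gain/loss fit vs DMSO.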

Read-out in assay [7]: Cytochrome P450 (CYP1A1), CYP1A1 (gene 1543)
Nature of the assay: LTEA_HepaRG_CYP1A1: Life Technologies and Expression Analysis (LTEA) Assay for Cytochrome P450 (CYP1A1) using HepaRG (AID 2283454). The note with it: mRNA level, 48 h; actives raise or lower the signal. The gist of the method:
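Differentiated HepaRG cells in serum-free induction medium were exposed in duplicate for 48 h to eight half-log concentrations up to 100 uM in 0.5% DMSO. CYP1A1 mRNA was quantified by TaqMan qRT-PCR, normalized to ACTB, GAPDH and POLR2A.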

Read-out in assay [8]: CFLAR gene, CFLAR (gene 8837)
Nature of the assay: LTEA_HepaRG_CFLAR: Life Technologies and Expression Analysis (LTEA) Assay for CFLAR gene using HepaRG (AID 2283455). The note with it: mRNA level, 48 h; actives raise or lower the signal. The gist of the method: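 Differentiated HepaRG cells in serum-free induction medium were exposed 48 h in duplicate to eight half-log concentrations up to 100 uM in 0.5% DMSO; mRNA measured by TaqMan qRT-PCR, normalized to ACTB, GAPDH, POLR2A; bidirectional fitting versus DMSO.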

Read-out in assay [9]: Forkhead box O1 (FOXO1), FOXO1 (gene 2308)
The assay can be described thus: LTEA_HepaRG_FOXO1: Life Technologies and Expression Analysis (LTEA) Assay for Forkhead box O1 (FOXO1) using HepaRG (AID 2283456). To be noted: mRNA level, 48 h; actives raise or lower the signal. Put shortly: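 Differentiated HepaRG cells, in serum-free induction medium with 0.5% DMSO, exposed 48 h in duplicate to 8-point half-log series from 100 uM. FOXO1 mRNA measured by TaqMan qRT-PCR, normalized to ACTB, GAPDH, POLR2A; bidirectional fit versus DMSO.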

Read-out in assay [10]: growth arrest and DNA damage 45 (GADD45A), GADD45A (gene 1647)
Nature of the assay: LTEA_HepaRG_GADD45A: Life Technologies and Expression Analysis (LTEA) Assay for growth arrest and DNA damage 45 (GADD45A) using HepaRG (AID 2283458). The note with it: mRNA level, 48 h; actives raise or lower the signal. Put shortly:
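Differentiated HepaRG cells were exposed in duplicate for 48 h in serum-free induction medium to 8-point half-log concentrations up to 100 uM in 0.5% DMSO. GADD45A mRNA was measured by TaqMan qRT-PCR, normalized to ACTB, GAPDH and POLR2A, with bidirectional fitting versus DMSO.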

Read-out in assay [11]: Forkhead box O3 (FOXO3), FOXO3 (gene 2309)
Nature of the assay: LTEA_HepaRG_FOXO3: Life Technologies and Expression Analysis (LTEA) Assay for Forkhead box O3 (FOXO3) using HepaRG (AID 2283459). The note with it: mRNA level, 48 h; actives raise or lower the signal. Put shortly: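 Differentiated human HepaRG cells, 48 h post-plating, exposed in duplicate for 48 h in serum-free induction medium; 8-point half-log series from 100 uM in 0.5% DMSO. FOXO3 mRNA by TaqMan qRT-PCR, normalized to ACTB/GAPDH/POLR2A; bidirectional fit versus DMSO.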

Read-out in assay [12]: ABC Transporter (ABCB1), ABCB1 (gene 5243)
The assay can be described thus: LTEA_HepaRG_ABCB1: Life Technologies and Expression Analysis (LTEA) Assay for ABC Transporter (ABCB1) using HepaRG (AID 2283460). To be noted: mRNA level, 48 h; actives raise or lower the signal. Put shortly:
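HepaRG cells exposed in duplicate for 48 h in serum-free induction medium to eight half-log concentrations up to 100 uM in 0.5% DMSO. ABCB1 mRNA quantified by qRT-PCR, normalised to ACTB, GAPDH and POLR2A; fitted bidirectionally versus DMSO.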

Read-out in assay [13]: growth arrest and DNA damage 45 (GADD45B), GADD45B (gene 4616)
Nature of the assay: LTEA_HepaRG_GADD45B: Life Technologies and Expression Analysis (LTEA) Assay for growth arrest and DNA damage 45 (GADD45B) using HepaRG (AID 2283461). The note with it: mRNA level, 48 h; actives raise or lower the signal. The gist of the method:
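Differentiated HepaRG cells, plated 48 h then switched to serum-free induction medium, were exposed 48 h in duplicate to eight half-log concentrations from 100 uM in 0.5% DMSO; mRNA quantified by qRT-PCR, normalized to ACTB/GAPDH/POLR2A, bidirectional fit versus DMSO.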

Read-out in assay [14]: ABC Transporter (ABCC3), ABCC3 (gene 8714)
Nature of the assay: LTEA_HepaRG_ABCC3: Life Technologies and Expression Analysis (LTEA) Assay for ABC Transporter (ABCC3) using HepaRG (AID 2283462). The note with it: mRNA level, 48 h; actives raise or lower the signal. The gist of the method:
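HepaRG cells in serum-free induction medium were exposed for 48 h in duplicate to 8-point half-log concentrations topping at 100 uM in 0.5% DMSO. ABCC3 mRNA was measured by qRT-PCR normalized to ACTB, GAPDH and POLR2A, with bidirectional fitting versus DMSO.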

Read-out in assay [15]: ABC Transporter (ABCB11), ABCB11 (gene 8647)
The assay can be described thus: LTEA_HepaRG_ABCB11: Life Technologies and Expression Analysis (LTEA) Assay for ABC Transporter (ABCB11) using HepaRG (AID 2283463). To be noted: mRNA level, 48 h; actives raise or lower the signal. The gist of the method:
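Differentiated human HepaRG cells in serum-free induction medium, dosed in duplicate for 48 h. Eight-point half-log series from 100 uM in 0.5% DMSO; ABCB11 mRNA by qRT-PCR, normalized to ACTB, GAPDH, POLR2A, fitted bidirectionally versus DMSO.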

Read-out in assay [16]: ABC Transporter (ABCC2), ABCC2 (gene 1244)
Nature of the assay: LTEA_HepaRG_ABCC2: Life Technologies and Expression Analysis (LTEA) Assay for ABC Transporter (ABCC2) using HepaRG (AID 2283464). To be noted: mRNA level, 48 h; actives raise or lower the signal. Put shortly:
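HepaRG cells were plated 48 h, switched to serum-free induction medium, then exposed in duplicate for 48 h to 8 concentrations (top 100 uM, half-log steps, 0.5% DMSO). ABCC2 mRNA was measured by qRT-PCR normalized to ACTB/GAPDH/POLR2A; bidirectional fitting versus DMSO.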

Read-out in assay [17]: Broad substrate specificity ATP-binding cassette transporter ABCG2 (Homo sapiens) (UniProt Q9UNQ0)
Nature of the assay: LTEA_HepaRG_ABCG2: Life Technologies and Expression Analysis (LTEA) Assay for ABC Transporter (ABCG2) using HepaRG (AID 2283465). The note with it: mRNA level, 48 h; actives raise or lower the signal. Put shortly:
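Differentiated HepaRG cells were exposed for 48 h in serum-free induction medium to 8 half-log concentrations, top 100 uM, in 0.5% DMSO. ABCG2 mRNA was measured by qRT-PCR, normalized to ACTB, GAPDH and POLR2A, with bidirectional fitting versus DMSO.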

The nature of assay [18]: CEETOX_H295R_TESTO: CeeTox H295R High-throughput Steroidogenesis Assay for Testosterone (TESTO) (AID 2283457).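 Note: cells exposed to chemicals for 48 h before medium collection.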 To be noted: actives raise or lower the signal. Put shortly: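 H295R human adrenal cells in DMEM/F12 with ITS+ and Nu-Serum, exposed to chemicals for 48 h. Testosterone in medium measured by MTBE extraction, reverse-phase HPLC-MS/MS; bidirectional fit versus DMSO baseline. MTT viability checked in same wells.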

Read-out in assay [19]: Tumor necrosis factor receptor superfamily member 6 (Homo sapiens) (UniProt P25445)
Nature of the assay: LTEA_HepaRG_FAS: Life Technologies and Expression Analysis (LTEA) Assay for Fas cell surface death receptor (FAS) using HepaRG (AID 2283447). To be noted: mRNA level, 48 h; actives raise or lower the signal. Put shortly: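 Differentiated HepaRG cells in serum-free induction medium were exposed 48 h to 8 half-log concentrations up to 100 uM in 0.5% DMSO, in duplicate. FAS mRNA was measured by qRT-PCR normalised to ACTB, GAPDH and POLR2A; bidirectional fit versus DMSO.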

Fatty acid synthase (Homo sapiens), sequence (P49327 whole entry, looked up): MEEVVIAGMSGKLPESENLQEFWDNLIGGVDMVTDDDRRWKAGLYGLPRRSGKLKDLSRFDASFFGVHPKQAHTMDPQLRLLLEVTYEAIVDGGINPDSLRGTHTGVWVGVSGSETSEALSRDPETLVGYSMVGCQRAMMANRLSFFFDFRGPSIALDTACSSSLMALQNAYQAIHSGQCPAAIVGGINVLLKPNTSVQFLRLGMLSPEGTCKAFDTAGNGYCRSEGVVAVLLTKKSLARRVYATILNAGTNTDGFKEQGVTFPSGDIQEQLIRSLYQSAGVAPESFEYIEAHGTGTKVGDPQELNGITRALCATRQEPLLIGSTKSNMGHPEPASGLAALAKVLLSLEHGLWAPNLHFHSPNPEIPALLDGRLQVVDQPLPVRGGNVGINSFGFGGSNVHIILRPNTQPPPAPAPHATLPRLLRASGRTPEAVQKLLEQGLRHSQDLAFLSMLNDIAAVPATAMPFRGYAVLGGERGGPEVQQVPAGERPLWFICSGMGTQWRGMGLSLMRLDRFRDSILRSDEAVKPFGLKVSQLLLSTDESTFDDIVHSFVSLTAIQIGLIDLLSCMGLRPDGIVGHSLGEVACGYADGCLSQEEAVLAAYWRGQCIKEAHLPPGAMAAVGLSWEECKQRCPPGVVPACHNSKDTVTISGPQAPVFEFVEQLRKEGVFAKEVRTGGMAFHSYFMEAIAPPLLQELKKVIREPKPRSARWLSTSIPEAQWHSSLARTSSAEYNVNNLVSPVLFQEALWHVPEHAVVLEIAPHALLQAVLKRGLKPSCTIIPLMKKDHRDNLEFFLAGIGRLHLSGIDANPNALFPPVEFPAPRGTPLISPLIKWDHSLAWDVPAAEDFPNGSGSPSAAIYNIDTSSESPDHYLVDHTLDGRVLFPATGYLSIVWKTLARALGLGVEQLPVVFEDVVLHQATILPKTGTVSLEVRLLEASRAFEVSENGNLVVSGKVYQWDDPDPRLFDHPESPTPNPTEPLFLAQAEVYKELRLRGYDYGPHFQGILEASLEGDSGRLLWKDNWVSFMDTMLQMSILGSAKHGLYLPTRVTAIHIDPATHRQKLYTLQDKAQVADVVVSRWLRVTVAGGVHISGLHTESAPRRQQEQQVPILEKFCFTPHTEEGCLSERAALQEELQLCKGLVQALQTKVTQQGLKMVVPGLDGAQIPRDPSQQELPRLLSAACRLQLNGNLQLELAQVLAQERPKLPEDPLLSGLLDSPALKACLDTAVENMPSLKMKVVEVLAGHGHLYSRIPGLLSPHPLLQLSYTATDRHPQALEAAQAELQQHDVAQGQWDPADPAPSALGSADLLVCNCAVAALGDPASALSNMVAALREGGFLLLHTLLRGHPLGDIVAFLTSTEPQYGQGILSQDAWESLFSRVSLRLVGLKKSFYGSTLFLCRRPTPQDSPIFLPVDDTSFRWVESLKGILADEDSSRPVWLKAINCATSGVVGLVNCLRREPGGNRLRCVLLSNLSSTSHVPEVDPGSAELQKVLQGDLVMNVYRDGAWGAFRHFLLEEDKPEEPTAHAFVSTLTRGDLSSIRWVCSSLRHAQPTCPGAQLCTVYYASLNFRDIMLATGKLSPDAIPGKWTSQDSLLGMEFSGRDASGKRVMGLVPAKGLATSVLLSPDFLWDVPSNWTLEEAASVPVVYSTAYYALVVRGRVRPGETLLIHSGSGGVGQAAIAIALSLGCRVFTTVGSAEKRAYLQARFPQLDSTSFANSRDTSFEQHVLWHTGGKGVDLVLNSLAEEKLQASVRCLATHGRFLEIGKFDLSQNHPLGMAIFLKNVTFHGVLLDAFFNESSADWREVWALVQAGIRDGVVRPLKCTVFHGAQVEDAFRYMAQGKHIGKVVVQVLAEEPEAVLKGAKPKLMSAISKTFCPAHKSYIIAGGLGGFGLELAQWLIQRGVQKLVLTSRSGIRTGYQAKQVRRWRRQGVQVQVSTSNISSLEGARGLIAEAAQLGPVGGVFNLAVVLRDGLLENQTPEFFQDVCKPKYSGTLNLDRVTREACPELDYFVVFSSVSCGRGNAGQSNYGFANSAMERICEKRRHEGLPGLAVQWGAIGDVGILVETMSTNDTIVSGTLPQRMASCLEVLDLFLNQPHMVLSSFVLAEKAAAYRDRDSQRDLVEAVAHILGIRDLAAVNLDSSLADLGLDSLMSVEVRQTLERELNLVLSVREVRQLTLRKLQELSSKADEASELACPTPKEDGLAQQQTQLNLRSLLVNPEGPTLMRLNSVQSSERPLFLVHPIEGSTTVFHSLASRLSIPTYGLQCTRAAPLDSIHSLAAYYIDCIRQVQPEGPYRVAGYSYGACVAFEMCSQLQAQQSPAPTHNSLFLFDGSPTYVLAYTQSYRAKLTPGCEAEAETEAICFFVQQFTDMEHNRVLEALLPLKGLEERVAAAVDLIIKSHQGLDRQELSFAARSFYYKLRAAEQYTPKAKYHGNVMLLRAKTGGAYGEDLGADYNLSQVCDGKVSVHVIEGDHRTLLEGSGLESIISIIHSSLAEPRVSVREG
Broad substrate specificity ATP-binding cassette transporter ABCG2 (Homo sapiens), sequence (Q9UNQ0 whole entry, looked up): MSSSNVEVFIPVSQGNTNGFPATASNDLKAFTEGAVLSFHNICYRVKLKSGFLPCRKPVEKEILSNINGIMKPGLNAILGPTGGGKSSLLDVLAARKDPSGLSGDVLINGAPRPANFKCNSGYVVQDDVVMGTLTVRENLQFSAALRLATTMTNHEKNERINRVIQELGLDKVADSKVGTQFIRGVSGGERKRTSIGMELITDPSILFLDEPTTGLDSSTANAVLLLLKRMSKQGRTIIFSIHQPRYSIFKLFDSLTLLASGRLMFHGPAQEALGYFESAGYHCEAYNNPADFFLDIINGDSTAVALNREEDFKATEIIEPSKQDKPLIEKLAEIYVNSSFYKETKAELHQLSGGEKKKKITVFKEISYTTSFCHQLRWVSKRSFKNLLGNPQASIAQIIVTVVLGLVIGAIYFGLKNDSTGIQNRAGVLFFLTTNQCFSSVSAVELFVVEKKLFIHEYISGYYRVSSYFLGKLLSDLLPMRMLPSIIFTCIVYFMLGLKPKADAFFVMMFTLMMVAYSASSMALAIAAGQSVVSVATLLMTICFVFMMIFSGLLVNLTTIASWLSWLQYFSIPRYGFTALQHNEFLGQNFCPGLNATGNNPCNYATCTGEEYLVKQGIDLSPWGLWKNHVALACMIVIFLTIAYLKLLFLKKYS

For the compound `CCOP(=S)(OCC)OC(Cl)C(Cl)(Cl)Cl` (centres undefined), the call in assay [1], in assay [2], in assay [3], in assay [4], in assay [5] and in assay [6] was inactive. Further, the outcome in assay [8], in assay [9], in assay [10], in assay [11], in [12] and in assay [13] was inactive. The outcome in [14], in assay [15], in assay [16] and in assay [17] was inactive. Also, in assay [7], the AC50 was 74.3 µM (active).

Take `C[N+]1(C)CCCCC1`: the call in assay [1], in assay [2], in [3], in assay [4], in assay [5] and in [6] was inactive. Further, the compound was classed as inactive in [8], in assay [9], in [10], in [11], in [12] and in assay [13]. Further, the outcome in assay [14], in [15], in assay [16] and in [17] was inactive. Besides, in assay [7], the AC50 was 50 µM (active).

On to `CCC(=O)Nc1ccc(Cl)c(Cl)c1`, for which the AC50 was 30.8 µM (active) in assay [1]; 50 µM (active) in assay [4]; 32.1 µM (active) in assay [7]; 2.93 µM (active) in assay [18]; 50 µM (active) in assay [16]. The result in assay [3], in assay [5], in assay [6], in assay [8], in assay [9] and in assay [10] was inactive. Also, the compound was classed as inactive in [11], in assay [12], in [13], in [14], in assay [15] and in assay [17].

On to `CCCCOC(=O)[C@@H](C)Oc1ccc(Oc2ccc(C#N)cc2F)cc1`, for which the outcome in assay [19], in [1], in assay [2], in assay [3], in assay [4] and in assay [5] was inactive. Besides, the compound was classed as inactive in assay [6], in assay [8], in assay [9], in [10], in assay [11] and in assay [12]. Also, the call in [13], in [14], in assay [15], in [16] and in [17] was inactive. The AC50 in assay [7] is 23.3 µM (active).
